# Measurements published in PMC7862700, “An all-to-all approach to the identification of sequence-specific readers for epigenetic DNA modifications on cytosine”.
# Assays:
# Experiment in all cases: DAPPL (digital affinity profiling via proximity ligation, sequencing); 10 mM Tris-HCl pH 7.5, 50 mM NaCl, 1 mM DTT, 4% glycerol, room temperature, 30 min; GST-TFs on glutathione beads, 16-mer random dsDNA library, 0.1% formaldehyde crosslink after washing; high values mean tight binding
# Conditions in all cases: protein: recombinant; tags: N-terminal GST; dsDNA, one strand shown
# ETV1 = ETV1 (Homo sapiens, UniProt P50549 1-477)
# Sequence of ETV1 (P50549 whole entry, the tested form may be a part): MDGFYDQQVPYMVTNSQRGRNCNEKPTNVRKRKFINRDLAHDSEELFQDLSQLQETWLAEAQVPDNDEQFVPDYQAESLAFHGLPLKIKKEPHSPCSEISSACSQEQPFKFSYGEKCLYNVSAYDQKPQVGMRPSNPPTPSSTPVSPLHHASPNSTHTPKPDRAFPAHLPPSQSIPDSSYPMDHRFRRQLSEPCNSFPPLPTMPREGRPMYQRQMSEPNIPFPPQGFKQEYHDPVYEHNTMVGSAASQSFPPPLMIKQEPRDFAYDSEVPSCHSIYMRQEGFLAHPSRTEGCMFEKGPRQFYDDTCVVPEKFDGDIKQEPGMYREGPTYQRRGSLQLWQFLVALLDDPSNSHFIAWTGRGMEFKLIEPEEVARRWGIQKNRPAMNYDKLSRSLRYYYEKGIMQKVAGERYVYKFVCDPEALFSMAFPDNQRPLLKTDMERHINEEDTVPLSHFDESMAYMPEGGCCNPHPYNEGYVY
# Outline: (§1)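 Beads coated with glutathione captured GST-fused human transcription factors that had been expressed in yeast, and the factors were then given DNA barcodes and pooled with a tag-only sample. The pools were incubated with 200 nmole of a random double-stranded 16-mer DNA library in Tris/NaCl/DTT/glycerol buffer for 30 min at room temperature, washed, crosslinked with 0.1% formaldehyde and proximity-ligated with BsaI/T4 ligase at 37 °C for 1 h. PCR amplification and Illumina NextSeq500 sequencing came last. Binding signal is each hexamer's read frequency for a factor divided by its frequency for the tag-only sample.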
# ERF = biological target: T1, ERF (Homo sapiens, UniProt P50548 1-548)
# T1 sequence: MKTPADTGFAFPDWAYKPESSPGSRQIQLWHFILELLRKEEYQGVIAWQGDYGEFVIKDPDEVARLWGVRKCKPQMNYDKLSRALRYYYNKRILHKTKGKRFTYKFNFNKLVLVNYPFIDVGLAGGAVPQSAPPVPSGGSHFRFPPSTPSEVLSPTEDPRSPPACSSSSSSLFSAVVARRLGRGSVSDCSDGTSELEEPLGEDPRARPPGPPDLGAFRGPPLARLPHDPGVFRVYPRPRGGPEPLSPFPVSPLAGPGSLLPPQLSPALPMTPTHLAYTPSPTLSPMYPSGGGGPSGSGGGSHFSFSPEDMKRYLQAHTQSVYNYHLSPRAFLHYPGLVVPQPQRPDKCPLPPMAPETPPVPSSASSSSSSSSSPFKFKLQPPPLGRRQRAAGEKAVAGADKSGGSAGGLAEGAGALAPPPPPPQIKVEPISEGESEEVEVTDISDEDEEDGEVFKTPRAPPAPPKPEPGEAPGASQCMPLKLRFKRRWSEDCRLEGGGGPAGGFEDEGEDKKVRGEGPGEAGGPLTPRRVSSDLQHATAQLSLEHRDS
# Outline: as §1
# ETV3L = biological target: T2, ETV3L (Homo sapiens, UniProt Q6ZN32 1-361)
# T2 sequence: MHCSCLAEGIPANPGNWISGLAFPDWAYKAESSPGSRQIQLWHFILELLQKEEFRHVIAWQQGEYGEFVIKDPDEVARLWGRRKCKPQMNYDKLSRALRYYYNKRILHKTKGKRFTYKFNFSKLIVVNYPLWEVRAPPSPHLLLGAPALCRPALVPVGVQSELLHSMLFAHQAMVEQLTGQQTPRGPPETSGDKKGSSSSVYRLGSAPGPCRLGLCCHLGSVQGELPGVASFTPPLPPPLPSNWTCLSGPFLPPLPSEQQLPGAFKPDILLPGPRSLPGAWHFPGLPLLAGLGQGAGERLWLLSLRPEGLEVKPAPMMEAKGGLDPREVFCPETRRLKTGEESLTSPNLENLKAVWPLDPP
# Outline: as §1
# ETS2 = biological target: T3, ETS2 (Homo sapiens, UniProt P15036 1-469)
# T3 sequence: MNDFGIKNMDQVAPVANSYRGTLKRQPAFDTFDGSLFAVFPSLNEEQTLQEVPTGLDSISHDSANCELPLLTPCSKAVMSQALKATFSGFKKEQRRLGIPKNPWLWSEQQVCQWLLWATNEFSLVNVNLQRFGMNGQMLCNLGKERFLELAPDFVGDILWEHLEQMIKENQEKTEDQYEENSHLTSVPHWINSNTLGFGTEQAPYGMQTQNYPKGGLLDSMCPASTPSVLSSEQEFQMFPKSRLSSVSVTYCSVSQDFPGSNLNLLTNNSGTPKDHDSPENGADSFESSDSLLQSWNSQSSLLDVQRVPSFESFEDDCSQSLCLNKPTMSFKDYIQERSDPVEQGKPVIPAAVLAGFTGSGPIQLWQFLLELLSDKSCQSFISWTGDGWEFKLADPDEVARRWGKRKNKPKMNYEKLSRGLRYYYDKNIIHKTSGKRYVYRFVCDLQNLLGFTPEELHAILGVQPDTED
# Outline: as §1
# SPDEF = biological target: T4, SPDEF (Homo sapiens, UniProt O95238 1-335)
# T4 sequence: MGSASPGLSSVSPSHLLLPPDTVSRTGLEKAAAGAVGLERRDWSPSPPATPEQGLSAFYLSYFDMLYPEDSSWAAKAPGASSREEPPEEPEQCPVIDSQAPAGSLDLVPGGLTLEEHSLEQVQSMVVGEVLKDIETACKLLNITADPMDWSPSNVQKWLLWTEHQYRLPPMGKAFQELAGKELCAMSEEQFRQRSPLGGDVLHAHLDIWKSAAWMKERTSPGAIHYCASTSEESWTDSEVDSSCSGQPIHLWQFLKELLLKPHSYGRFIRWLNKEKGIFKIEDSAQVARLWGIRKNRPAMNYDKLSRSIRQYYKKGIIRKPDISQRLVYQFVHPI
# Outline: as §1
# ETV7 = biological target: T5, ETV7 (Homo sapiens, UniProt Q9Y603 1-341)
# T5 sequence: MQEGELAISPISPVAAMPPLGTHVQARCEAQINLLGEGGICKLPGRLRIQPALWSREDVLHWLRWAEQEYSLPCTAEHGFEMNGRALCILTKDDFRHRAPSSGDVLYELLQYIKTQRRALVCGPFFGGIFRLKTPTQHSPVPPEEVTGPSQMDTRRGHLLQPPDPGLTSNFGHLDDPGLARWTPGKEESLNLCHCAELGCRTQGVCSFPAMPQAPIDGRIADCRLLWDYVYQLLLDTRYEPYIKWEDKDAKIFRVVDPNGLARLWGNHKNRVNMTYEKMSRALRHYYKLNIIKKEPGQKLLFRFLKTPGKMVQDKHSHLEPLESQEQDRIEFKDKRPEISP
# Outline: as §1
# ELF5 = biological target: T6, ELF5 (Homo sapiens, UniProt Q9UKW6-2 1-255)
# T6 sequence: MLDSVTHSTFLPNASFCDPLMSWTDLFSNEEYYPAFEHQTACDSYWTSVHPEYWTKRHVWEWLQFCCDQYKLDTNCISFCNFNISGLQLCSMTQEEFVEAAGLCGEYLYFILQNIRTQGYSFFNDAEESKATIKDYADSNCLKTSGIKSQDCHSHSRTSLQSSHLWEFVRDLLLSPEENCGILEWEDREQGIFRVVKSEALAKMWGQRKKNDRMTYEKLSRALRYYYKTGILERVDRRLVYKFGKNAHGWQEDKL
# Outline: as §1
# ETV3 = biological target: T7, ETV3 (Homo sapiens, UniProt P41162-2 1-143)
# T7 sequence: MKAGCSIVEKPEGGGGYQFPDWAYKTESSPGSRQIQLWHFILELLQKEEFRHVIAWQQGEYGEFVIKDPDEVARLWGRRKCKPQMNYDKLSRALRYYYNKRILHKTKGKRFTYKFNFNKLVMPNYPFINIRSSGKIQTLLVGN
# Outline: as §1
# ETV6 = ETV6 (Homo sapiens, UniProt P41212 1-452)
# Sequence of ETV6 (P41212 whole entry): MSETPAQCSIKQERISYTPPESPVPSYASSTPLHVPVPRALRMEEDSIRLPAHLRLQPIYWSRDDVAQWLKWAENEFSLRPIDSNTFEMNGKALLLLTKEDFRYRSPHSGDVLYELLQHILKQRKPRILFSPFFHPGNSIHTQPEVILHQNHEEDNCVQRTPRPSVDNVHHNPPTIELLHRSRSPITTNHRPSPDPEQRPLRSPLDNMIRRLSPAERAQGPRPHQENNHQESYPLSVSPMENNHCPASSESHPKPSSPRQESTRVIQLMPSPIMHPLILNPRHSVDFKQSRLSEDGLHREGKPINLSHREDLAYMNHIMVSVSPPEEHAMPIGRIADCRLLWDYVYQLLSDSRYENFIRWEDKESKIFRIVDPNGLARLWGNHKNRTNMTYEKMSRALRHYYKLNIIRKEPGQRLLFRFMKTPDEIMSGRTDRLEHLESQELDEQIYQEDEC
# Outline: as §1
sequence,measurement,setting,value
CTCTCC,binding signal,ETV1,"1.42 fold enrichment (6-mer frequency, TF over GST control)"
same,binding signal,ERF,"1.43 fold enrichment (6-mer frequency, TF over GST control)"
same,binding signal,ETV3L,"1.44 fold enrichment (6-mer frequency, TF over GST control)"
same,binding signal,ETS2,"1.43 fold enrichment (6-mer frequency, TF over GST control)"
same,binding signal,SPDEF,"1.22 fold enrichment (6-mer frequency, TF over GST control)"
same,binding signal,ETV7,"1.31 fold enrichment (6-mer frequency, TF over GST control)"
same,binding signal,ELF5,"1.37 fold enrichment (6-mer frequency, TF over GST control)"
same,binding signal,ETV3,"1.45 fold enrichment (6-mer frequency, TF over GST control)"
same,binding signal,ETV6,"1.37 fold enrichment (6-mer frequency, TF over GST control)"
